Here are results for 97 molecules from ChEMBL document CHEMBL4513216, “Probing the Open Global Health Chemical Diversity Library for Multistage-Active Starting Points for Next-Generation Antimalarials” (ACS Infect Dis, 2020).

The whole screen tested about 68,000 compounds, of which about 2,700 (4%) showed an effect of 50% or more. Shown is part of a subset that was picked to be rich in strong results.

The subject of the experiment is Plasmodium berghei. The experiment can be described thus: Screen against P. berghei liver stage (PbLuc), transformed with Luciferase, at 2uM. The format is functional, HepG2. Conditions: tested at 2 uM.
In the case of `O=C(c1cnccn1)N1CCCC(Cc2cccc3ncccc23)C1` (configuration not stated), the INHIBITION amounted to -3.58%.
For `CCC[C@@H]1CN(Cc2c[nH]c(CC3CCCC3)n2)C[C@H]1C(=O)O`, the INHIBITION is 5.93%.
Take `CN(C)Cc1nnc(C2CCN(c3ncccn3)CC2)n1C1CC1`: the INHIBITION is on record as -61.17%.
For the molecule `CCn1ncc(C(=O)NCCc2nc(-c3ccc(C)cc3)n[nH]2)c1C`, the INHIBITION is listed as -0.21%.
The same measure for `O=C(O)c1cc(-c2cccs2)nc2c(Br)cnn12`: -11.83%; for `O=C(NC1CC1)C1CCN(c2nc3nc[nH]c(=O)c3s2)CC1`: 20.16%; for `CN(C)C(C(=O)NCC1(C)COC1)c1cccc(F)c1` (configuration not stated): -15.77%.
The same measure for `CCN1CCCC(O)(CNCc2ccncc2)C1` (configuration not stated): 50.02%; for `Cc1nc(-c2ccoc2)n(CC(=O)NCC(C)C)c1C`: 19.53%.
For the molecule `CCn1cnnc1C1CCN(C(=O)c2ccoc2C)CC1`, the INHIBITION is 70.27%.
Turning to `CCCN1CCCN(C(=O)c2ccc(Oc3cccnc3)cc2)CC1`, the INHIBITION was determined as 35.37%.
On to `O=C(c1cccnc1O)N(CCO)Cc1cc(Br)ccc1F`, for which the INHIBITION was found to be 52.89%.
To `CSc1ccc(NC(=O)COCc2ccccc2)nc1` belongs 12.43%; to `CCNc1nc2cn(-c3ccc(C)c(C)c3)c(=O)c-2c[nH]1`, -5.34%.
`COCCCN1CCN(c2ncnc3nc(C)cc(C)c23)CC1`: the INHIBITION is 19.27%.
The same measure for `Fc1cccc(C2CCCCN2Cc2nc(-c3cnccn3)no2)c1` (configuration not stated): 58.69%; for `CCCOc1cc(C)ccc1NC(=O)NCCC(=O)N(C)C`: -36.17%; for `CC(=O)N1CCO[C@@H]2CN(S(=O)(=O)c3ccc(C)cc3)CC[C@@H]2C1`: -24.35%.
For the molecule `CCn1cc(C(=O)N2CCCC(c3noc(C)n3)C2)cn1` (configuration not stated), the INHIBITION amounted to 31.46%.
Consider `CN(CCc1ccncc1)C1CCCN(Cc2noc(C3CC3)n2)C1` (configuration not stated), for which the INHIBITION was 22.34%.
The same measure for `Cn1cnc2c1CCN(Cc1csc(Cc3ccccc3)n1)C2`: 33.61%; for `CCN1C(=O)CCC12CCCN(CCc1ccccc1)C2` (configuration not stated): 56.76%.
The same measure for `CCc1c(C(=O)NCC(=O)OCC2CC2)cnn1-c1ccc(C)cc1`: -14.3%.
The same measure for `CC(C)(C)c1coc([C@@H]2COCCN2Cc2ccccc2)n1`: 18.4%; for `COCCn1ccc(NC(=O)Nc2ccccn2)n1`: -48.53%.
Turning to `CCc1nnc2n1CCN(C(=O)c1cc3cc(C)ccc3[nH]1)C2`, the INHIBITION amounted to 37.68%.
`O[C@@H]1C[C@@H](c2nc(-c3cccnc3)no2)N(C2CCOCC2)C1`: the INHIBITION is reported as -14.24%.
On to `O=C(c1ccn(-c2cccc(F)c2)n1)N1CCN(CCO)CC1`, for which the INHIBITION was 19.12%.
Regarding `Cc1cc(C)cc(N(C)S(=O)(=O)c2cc3c(c(C(=O)O)c2)OCCO3)c1`, the INHIBITION was found to be 34.46%.
In the case of `Cc1ccc(CN2CCc3c(COCC4CC4)nn(C)c3C2)s1`, the INHIBITION was determined as 22.12%.
Take `CC(C)NC(=O)C1CN(C(=O)N2CCCC2)CC12CCOCC2` (configuration not stated): the INHIBITION is on record as 17.51%.
Regarding `CCn1cnnc1C1CCN(C(=O)c2ccc3ccccc3n2)CC1`, the INHIBITION is on record as -6.48%.
Take `CCn1cnnc1CNC(=O)N1CCN(c2ccccc2O)CC1`: the INHIBITION is listed as -3.06%.
Consider `CSCCCNC(=O)C1CCC(=O)N(C2CCCC2)C1` (configuration not stated), for which the INHIBITION came out at 56.49%.
Take `CC(=O)N1CCC(Oc2ccc(Cl)cn2)CC1`: the INHIBITION is listed as 64.16%.
Consider `Cc1ccc(CNC(=O)c2ccc(S(=O)(=O)N3C[C@H]4C[C@@H]3CN4)cc2)o1`, for which the INHIBITION is 44.86%.
`CCN(CC)C(CNC(=O)c1c(C)noc1C(C)C)c1ccsc1` (configuration not stated): the INHIBITION is given as -25.61%.
For the molecule `CCS(=O)(=O)N1CCC2(CC1)CC(COC)N(c1ncccn1)C2` (configuration not stated), the INHIBITION stood at 28.45%.
On to `CC(C)C[C@@H](CO)n1cc(-c2cncnc2)nn1`, for which the INHIBITION is reported as 26.99%.
The same measure for `COc1cccc2c(=O)n(CCN3CCNCC3)cnc12`: 50.61%; for `Cc1cc(C)nc(N2CCCC(C)(c3[nH]ncc3C(=O)N(C)C)C2)n1` (configuration not stated): -81.44%; for `Cc1nnc(CSCc2ccc(OCC(F)(F)F)nc2)o1`: 8.78%.
With `CCC[C@@H]1CN(Cc2cc(C#N)n(C)c2C)C[C@H]1NS(C)(=O)=O`, the INHIBITION is given as 1.88%.
On to `CC(=O)N1CCCN(C(=O)c2cnc(OC(C)C)c(Cl)c2)CC1`, for which the INHIBITION was 31.51%.
As to `COC1CCN(S(=O)(=O)N2CCCC(c3cccc(C(=O)O)c3)C2)CC1` (configuration not stated), the INHIBITION is recorded as 57.59%.
In the case of `COc1ncccc1CNC(=O)c1cc(C)on1`, the INHIBITION was found to be -18.38%.
Consider `CN(C)C1CCN(C(=O)c2cc(-c3ccn(C)n3)n3ccccc23)CC1`, for which the INHIBITION was -40.37%.
To `CC(C)N1CCC(CC(=O)NCc2cc(O)ncn2)CC1` belongs 12.17%; to `O=C(C1CNCCO1)N1CCC(c2cc(N3CCCC3)ncn2)CC1` (configuration not stated), 37.15%.
To `CN1CCc2ccc(NCc3cscn3)cc2C1=O` belongs 36.28%; to `Cn1cc(NS(=O)(=O)c2ccc(C(F)(F)F)cc2)ccc1=O`, 21.83%; to `Cn1cc(CN(C/C=C/c2ccccc2)C2CC2)cn1`, -17.37%.
To `Cc1cccc(NC(=O)CNC(=O)c2ccccc2F)c1` belongs 53.99%.
Turning to `Cc1ccc(CN2CCC3(CC2)CC(c2cccnc2)CO3)s1` (configuration not stated), the INHIBITION is given as 23.79%.
The same measure for `COc1ccc(SC(C)C(=O)N2CCC(C(N)=O)CC2)cc1` (configuration not stated): -12.36%.
In the case of `O=C(CC1CC1)N[C@@H]1CN(C(=O)c2cccs2)C[C@@H]2CCCO[C@@H]21`, the INHIBITION was found to be 45.36%.
As for `O=C(c1ccco1)N1CCCC2(CN(Cc3ccsc3)CCO2)C1` (configuration not stated), the INHIBITION is reported as -26.14%.
Turning to `O=C(c1ccsc1)N1CCO[C@@H]2CN(Cc3nccs3)C[C@@H]2C1`, the INHIBITION was determined as 41.28%.
Take `CC(C)OCCCN(CC(=O)N1CCNCC1)C(=O)c1ccc(F)cc1`: the INHIBITION is -20.36%.
Take `Cc1cccc(C)c1NC(=O)c1cccc(N(C)S(C)(=O)=O)c1C`: the INHIBITION is listed as -11.34%.
`CCn1nc(C)c(CNC(=O)c2nnc3ccc(OC)cc3n2)c1C`: the INHIBITION was 33.58%.
`CC(C)(C)CNCC1(O)CCCN(Cc2ccccc2F)C1=O` (configuration not stated): the INHIBITION was 36.66%.
The same measure for `CCc1c(C(=O)N2CCN(C)[C@@H]3CS(=O)(=O)C[C@@H]32)[nH]c2ccccc12`: 65.3%; for `COCCN1CCCC(O)(CN2CCN(c3cc(C)ccn3)CC2)C1=O` (configuration not stated): 17.6%; for `CCc1csc(C2CCCN(C(=O)c3c[nH]c(C)n3)C2)n1` (configuration not stated): 33.91%.
Take `CN(C(=O)c1cccc(C#N)c1)c1nnc(C2CCOC2)s1` (configuration not stated): the INHIBITION is reported as 53.95%.
Consider `O=C1O[C@@H]2CN(c3cnccn3)C[C@@H]2N1CCCc1ccc(F)cc1`, for which the INHIBITION is 51.96%.
In the case of `O[C@@H]1C[C@@H](c2nc(-c3ccc(OC(F)(F)F)cc3)no2)N(CC2CC2)C1`, the INHIBITION stood at 13.92%.
Regarding `O=C1CSC(c2ccc(O)cc2)c2sccc2N1` (configuration not stated), the INHIBITION was 17.94%.
The same measure for `O=C(NCCn1cccc1)C1CCC(=O)N(C2CCCC2)C1` (configuration not stated): 10.75%; for `CC(C)c1nc(CSc2nnc(C3CC3)n2CC(N)=O)no1`: 53.55%; for `Cn1c(=O)c2c(n3ncnc13)NC(=O)CC2c1ccc(F)cc1` (configuration not stated): 53.55%.
On to `C[C@@H]1CN(C(=O)CCc2cnn(C)c2)C[C@@]1(O)C1CCC1`, for which the INHIBITION is reported as 11.33%.
To `CC(C)OCc1ncn2c1CN(CC1CC1)CCC2` belongs -13.31%; to `CCOc1cccc(CCNC(=O)Cc2cccc(O)c2)n1`, 26.74%.
Turning to `COc1cccc(C(=O)N2CCN(CC(O)c3ccccc3)CC2)c1` (configuration not stated), the INHIBITION was determined as 55.25%.
Take `Cc1noc(CNc2ccc(OC(F)F)cc2OC(F)F)n1`: the INHIBITION turned out to be 57.23%.
To `Cc1cnc(C(C)(C)NC(=O)NCc2ccc(C#N)cc2F)s1` belongs 16.79%; to `CN(Cc1ccco1)[C@@H]1CN(Cc2ccc(F)cc2)[C@@H]2CCCO[C@H]12`, -12.36%.
Turning to `Cc1cnc2n(c1=O)CC(C(=O)Nc1ccccc1Cl)CS2` (configuration not stated), the INHIBITION was -51.94%.
The same measure for `O=C(NC1CC1)c1cc(C2CCCN(Cc3ccccn3)C2)no1` (configuration not stated): -15.37%; for `COc1ncc(CN(C)C2CCN(C(C)C)CC2)cn1`: 36.08%.
For `O=C(O)c1nnn(-c2ccc(C(F)(F)F)cc2)c1-c1ccncc1`, the INHIBITION was -40.92%.
`COc1ccc(OC)c(C2CCN(C(=O)C3CCC(O)CC3)C2)c1` (configuration not stated): the INHIBITION worked out at 55.36%.
Consider `O=C(CCNC(=O)c1ccc(Cl)cc1)NCc1nc(C2CC2)no1`, for which the INHIBITION amounted to 60.34%.
As to `Cc1cc(C(=O)N2CCCC(O)(CN3CCCC3)C2)ccc1Cl` (configuration not stated), the INHIBITION is 19.36%.
With `COc1ccc(C(C)CCNC2CCN(c3ccccn3)CC2)cc1` (configuration not stated), the INHIBITION was 3.2%.
Consider `Cc1cc(NC(=O)c2ccc(-n3ncc(C#N)c3N)cc2)n(C)n1`, for which the INHIBITION turned out to be -28.98%.
The same measure for `Cn1ncc2c(=O)[nH]c(CN3CCCC3CC(C)(C)C)nc21` (configuration not stated): 70.27%; for `CCc1cnc(CN(C)C2CCN(CCS(C)(=O)=O)C2)o1` (configuration not stated): -29.5%.
For `Cc1nccn1CCC(=O)N1CCC2(CCC(=O)N(CC3CC3)C2)CC1`, the INHIBITION is -63.27%.
The same measure for `OCC1(Cc2cccc(Cl)c2)CCCN(c2ncccn2)C1` (configuration not stated): -16.17%; for `COc1ccc(CNC(=O)CCn2cc(C)cn2)cc1C`: -14.47%.
Consider `Cc1cc(C)cc(NC(=O)c2cnc(N3CCN(C)CC3)nc2C)c1`, for which the INHIBITION was 19.84%.
Consider `Cc1nnn2c1COC(CNC(=O)c1cccn1C)C2` (configuration not stated), for which the INHIBITION came to 42.4%.
The same measure for `CCn1ccnc1CN1CCN(c2nccc(OC)n2)CC1C` (configuration not stated): 72.05%.
For the molecule `CN(C)CCNC(=O)CCn1ncc2c(Cl)cccc21`, the INHIBITION is recorded as 19.92%.
